Test results as given in PubChem BioAssay AID1159580 (chemical genetic matrix, 2015).
Values joined by “and” are separate entries in the source; they are usually repeats but may differ in a detail not shown here. Equal entries are not always repeated. The campaign covered roughly 5,500 compounds. About 2,000 (36%) were called active. Inconclusive results (about 18%) are left out. No stated cut-off is given here; in the data, active means normalized growth mostly below about 0.91 (no sharp cut-off); inconclusive means no clear call, values can overlap the other calls; inactive means mostly above about 0.92. Some of the results follow.

Test: chemical genetic growth profiling, strain panel (AID 1159580);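 further: tested at 20 µM; growth read once vehicle control cultures reached saturation at 30 °C; 1 = growth at the plate median or of vehicle wells; lower values mean less growth of the strain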
Settings: growth OD

Measured: normalized growth

COC(=O)C1=CCCN(C)C1
inactive: S. cerevisiae deletion strains, locus YKL068W, hits give low values 0.996 | S. cerevisiae deletion strains, locus YKL085W, strain MDH1 (second series), hits give low values 0.997 | S. cerevisiae deletion strains, locus YKL085W, strain MDH1, hits give low values 0.997 | S. cerevisiae deletion strains, locus YKL160W, strain elf1, hits give low values 1.03 | S. cerevisiae deletion strains, locus YKL190W, strain CNB1, hits give low values 1 | S. cerevisiae deletion strains, locus YKR001C, strain vps1, hits give low values 1.01 | S. cerevisiae deletion strains, locus YKR026C, strain gcn3, hits give low values 1.01 | S. cerevisiae deletion strains, locus YKR091W, strain srl3, hits give low values 1.01 | S. cerevisiae deletion strains, locus YLL001W, strain dnm1, hits give low values 0.989 | S. cerevisiae deletion strains, locus YLL026W, hits give low values 1.02 | S. cerevisiae deletion strains, locus YLL041C, strain sdh2, hits give low values 0.991 | S. cerevisiae deletion strains, locus YLR027C, strain aat2, hits give low values 1 | S. cerevisiae deletion strains, locus YLR039C, strain RIC1, hits give low values 0.983 | S. cerevisiae deletion strains, locus YLR058C, strain SHM2, hits give low values 0.973 | S. cerevisiae deletion strains, locus YLR102C, strain apc9, hits give low values 1 | S. cerevisiae deletion strains, locus YLR113W, strain HOG1, hits give low values 0.994 | S. cerevisiae deletion strains, locus YLR221C, strain rsa3, hits give low values 0.992 | S. cerevisiae deletion strains, locus YLR258W, strain gsy2, hits give low values 1.01 | S. cerevisiae deletion strains, locus YLR262C, strain YPT6 (second series), hits give low values 0.986 | S. cerevisiae deletion strains, locus YLR262C, strain YPT6, hits give low values 0.953 | S. cerevisiae deletion strains, locus YLR268W, strain sec22, hits give low values 1 | S. cerevisiae deletion strains, locus YLR320W, strain mms22, hits give low values 0.961 | S. cerevisiae deletion strains, locus YLR330W, strain CHS5, hits give low values 0.991 | S. cerevisiae deletion strains, locus YLR342W, strain FKS1 (second series), hits give low values 1.01 | S. cerevisiae deletion strains, locus YLR342W, strain FKS1, hits give low values 0.995 | S. cerevisiae deletion strains, locus YLR357W, strain rsc2, hits give low values 1.01 | S. cerevisiae deletion strains, locus YLR370C, strain arc18, hits give low values 1 | S. cerevisiae deletion strains, locus YLR371W, strain rom2, hits give low values 0.999 | S. cerevisiae deletion strains, locus YLR384C, strain iki3, hits give low values 1.02 | S. cerevisiae deletion strains, locus YLR418C, strain cdc73, hits give low values 1.02 | S. cerevisiae deletion strains, locus YML016C, strain PPZ1, hits give low values 0.987 | S. cerevisiae deletion strains, locus YML032C, strain rad52, hits give low values 0.983 | S. cerevisiae deletion strains, locus YML120C, strain ndi1, hits give low values 1 | S. cerevisiae deletion strains, locus YML124C, strain tub3, hits give low values 0.994 | S. cerevisiae deletion strains, locus YMR058W, strain fet3, hits give low values 1.03 | S. cerevisiae deletion strains, locus YMR078C, strain ctf18, hits give low values 0.996 | S. cerevisiae deletion strains, locus YMR125W, strain sto1, hits give low values 1.02 | S. cerevisiae deletion strains, locus YMR129W, hits give low values 1 | S. cerevisiae deletion strains, locus YMR205C, strain PFK2, hits give low values 0.955 | S. cerevisiae deletion strains, locus YMR223W, strain ubp8, hits give low values 0.981 | S. cerevisiae deletion strains, locus YMR231W, strain pep5, hits give low values 1.01 | S. cerevisiae deletion strains, locus YMR263W, strain SAP30, hits give low values 0.984 | S. cerevisiae deletion strains, locus YMR307W, strain GAS1, hits give low values 1.01 and 0.99 | S. cerevisiae deletion strains, locus YNL067W, strain RPL9B, hits give low values 0.979 | S. cerevisiae deletion strains, locus YNL071W, strain lat1, hits give low values 1.01 | S. cerevisiae deletion strains, locus YNL128W, strain TEP1, hits give low values 0.986 | S. cerevisiae deletion strains, locus YNL153C, strain GIM3, hits give low values 0.983 | S. cerevisiae deletion strains, locus YNL175C, strain NOP13, hits give low values 1.04 | S. cerevisiae deletion strains, locus YNL183C, strain NPR1, hits give low values 0.953 | S. cerevisiae deletion strains, locus YNL197C, strain WHI3, hits give low values 1 | S. cerevisiae deletion strains, locus YNL209W, strain ssb2, hits give low values 1 | S. cerevisiae deletion strains, locus YNL224C, strain SQS1, hits give low values 1 | S. cerevisiae deletion strains, locus YNL233W, strain BNI4, hits give low values 0.99 | S. cerevisiae deletion strains, locus YNL248C, strain rpa49, hits give low values 1.02 | S. cerevisiae deletion strains, locus YNL250W, strain rad50, hits give low values 0.993 | S. cerevisiae deletion strains, locus YNL271C, strain bni1, hits give low values 0.995 | S. cerevisiae deletion strains, locus YNL298W, strain CLA4, hits give low values 1 | S. cerevisiae deletion strains, locus YNL307C, strain MCK1, hits give low values 0.996 | S. cerevisiae deletion strains, locus YNL322C, strain KRE1 (second series), hits give low values 1.03 | S. cerevisiae deletion strains, locus YNL322C, strain KRE1, hits give low values 0.985 | S. cerevisiae deletion strains, locus YNR049C, strain mso1, hits give low values 0.995 | S. cerevisiae deletion strains, locus YNR052C, strain pop2, hits give low values 0.995 | S. cerevisiae deletion strains, locus YOL006C, strain TOP1, hits give low values 0.981 | S. cerevisiae deletion strains, locus YOL012C, strain htz1 0.9 | S. cerevisiae deletion strains, locus YOL147C, strain pex11, hits give low values 0.992 | S. cerevisiae deletion strains, locus YOR001W, strain rrp6, hits give low values 0.971 | S. cerevisiae deletion strains, locus YOR061W, strain CKA2, hits give low values 0.968 | S. cerevisiae deletion strains, locus YOR069W, strain VPS5, hits give low values 0.997 | S. cerevisiae deletion strains, locus YOR070C, strain gyp1, hits give low values 1.01 | S. cerevisiae deletion strains, locus YOR080W, strain dia2, hits give low values 1 | S. cerevisiae deletion strains, locus YOR083W, strain WHI5 (second series), hits give low values 1.02 | S. cerevisiae deletion strains, locus YOR083W, strain WHI5, hits give low values 1.01 | S. cerevisiae deletion strains, locus YOR106W, strain vam3, hits give low values 1.04 | S. cerevisiae deletion strains, locus YOR136W, strain idh2, hits give low values 1 | S. cerevisiae deletion strains, locus YOR144C, strain elg1, hits give low values 0.997 | S. cerevisiae deletion strains, locus YOR184W, strain ser1, hits give low values 0.989 | S. cerevisiae deletion strains, locus YOR231W, strain MKK1, hits give low values 0.994 | S. cerevisiae deletion strains, locus YOR265W, strain rbl2, hits give low values 1 | S. cerevisiae deletion strains, locus YOR270C, strain vph1, hits give low values 1.01 | S. cerevisiae deletion strains, locus YOR290C, strain snf2, hits give low values 1.02 | S. cerevisiae deletion strains, locus YOR316C, strain cot1, hits give low values 0.993 | S. cerevisiae deletion strains, locus YPL051W, strain arl3, hits give low values 1.03 | S. cerevisiae deletion strains, locus YPL055C, strain LGE1, hits give low values 0.977 and 1.03 | S. cerevisiae deletion strains, locus YPL078C, strain atp4, hits give low values 1.03 | S. cerevisiae deletion strains, locus YPL106C, strain sse1, hits give low values 1.04 | S. cerevisiae deletion strains, locus YPL240C, strain hsp82, hits give low values 1 | S. cerevisiae deletion strains, locus YPL241C, strain CIN2, hits give low values 0.994 | S. cerevisiae deletion strains, locus YPL256C, strain CLN2, hits give low values 1 | S. cerevisiae deletion strains, locus YPR119W, strain clb2, hits give low values 0.991 | S. cerevisiae deletion strains, locus YPR141C, strain kar3, hits give low values 0.99 | S. cerevisiae deletion strains, locus YPR163C, strain tif3, hits give low values 0.999 | S. cerevisiae deletion strains, locus YPR167C, strain met16, hits give low values 1 | S. cerevisiae deletion strains, strain wtn01, hits give low values 0.994 | S. cerevisiae strains, strain wild type, hits give low values 0.993
